# PG9 Ab binder: binders of HIV-1 gp120 antibody PG9, primary screen, biochemical, TR-FRET; inhibition, % at 6.7 µM; 360,000 compounds, 0.43% hits; TR-FRET gp120-PG9 antibody binding; in the data active = inhibition above about 8.5%
# rCAG binder: binders of r(CAG) RNA repeats, primary screen, biochemical, fluorescence | 370,000 compounds, 1.3% hits | inhibition, % at 3 µM | r(CAG) RNA repeat, TO-PRO-1 dye displacement fluorescence | AID 651821, 2012;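 active = inhibition above the plate cutoff, the mean of all test compounds on that plate plus 3 SD, cut at about 35% in these data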;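 also: 0% = DMSO alone and 100% = 100 µM mitoxantrone as full dye displacement; higher means more dye released from RNA so lower well fluorescence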
# UHRF1 binding: UHRF1 methylated DNA binding inhibitors, primary screen, counter-screen for MBD2 inhibitor project, biochemical, TR-FRET, human UHRF1, single concentration. UHRF1 binding to methylated oligo. AID 687016, 2013. 370,000 compounds, 0.75% hits. inhibition, % at 4.4 µM. E3 ubiquitin-protein ligase UHRF1 (Homo sapiens), Q96T88; in the data active = inhibition above about 21%;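 also: UHRF1 SRA domain binding a hemimethylated CpG hairpin DNA probe; 0% = median of test compound wells and 100% = reference inhibitor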
# Target sequence (Q96T88 whole entry, looked up, the tested form may be a part): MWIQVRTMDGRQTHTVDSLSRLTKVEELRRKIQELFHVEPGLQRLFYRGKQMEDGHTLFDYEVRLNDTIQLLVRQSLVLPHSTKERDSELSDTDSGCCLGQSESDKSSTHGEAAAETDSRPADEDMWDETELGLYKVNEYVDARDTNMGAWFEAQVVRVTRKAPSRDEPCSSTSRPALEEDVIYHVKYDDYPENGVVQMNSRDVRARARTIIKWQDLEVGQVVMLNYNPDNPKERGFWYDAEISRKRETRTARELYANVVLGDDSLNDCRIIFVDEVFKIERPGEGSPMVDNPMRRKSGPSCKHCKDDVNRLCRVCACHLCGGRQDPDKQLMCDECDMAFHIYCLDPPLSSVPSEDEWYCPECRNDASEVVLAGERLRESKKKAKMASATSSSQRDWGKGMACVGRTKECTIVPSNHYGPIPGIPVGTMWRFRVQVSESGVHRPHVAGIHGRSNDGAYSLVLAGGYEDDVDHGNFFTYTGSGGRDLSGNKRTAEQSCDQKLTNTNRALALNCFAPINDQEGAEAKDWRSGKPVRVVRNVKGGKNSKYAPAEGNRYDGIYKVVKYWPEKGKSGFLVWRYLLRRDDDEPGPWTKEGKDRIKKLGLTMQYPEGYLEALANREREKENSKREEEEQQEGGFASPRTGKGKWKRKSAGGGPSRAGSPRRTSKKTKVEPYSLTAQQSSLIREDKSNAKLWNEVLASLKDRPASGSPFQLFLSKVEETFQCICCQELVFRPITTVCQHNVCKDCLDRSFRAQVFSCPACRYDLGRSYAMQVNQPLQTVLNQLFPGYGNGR
# LEDGF integ inh: blockers of LEDGF/p75-dependent integrase strand transfer – biochemical, TR-FRET, high throughput, primary screen; inhibition, % at 3.7 µM; TR-FRET IN-LEDGF/p75 DNA integration, Eu/Cy5; AID 743269, 2014; 370,000 compounds, 0.64% hits;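 active = inhibition above the screen-wide mean plus 3 SD, cut at about 13% in these data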;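 also: signal is the Cy5 over europium emission ratio at 671 and 618 nm; 0% = plate median of compound wells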
# MBD2 inh: inhibitors of MBD2 binding to methylated DNA, primary screen, biochemical, TR-FRET, DNA-binding domain, human. Methyl-CpG-binding domain protein 2 (Homo sapiens), Q9UBB5. MBD2 binding to methylated oligonucleotide. inhibition, % at 4.4 µM. 370,000 compounds, 0.31% hits. AID 686964, 2013; in the data active = inhibition above about 13%
# DNMT1 inh: human DNMT1 methyltransferase inhibitors, primary screen, biochemical, molecular beacon, fluorescence, HinP1I cleavage, uHTS | inhibition (reported as % activation of signal), % at 10 µM | 360,000 compounds, 0.83% hits | DNA (cytosine-5)-methyltransferase 1 (Homo sapiens), P26358; in the data active = inhibition above about 50%
# rCAG bind conf: small molecules binding CAG repeat RNA – biochemical, fluorescence, confirmation. shares compounds with rCAG binder. r(CAG) RNA repeat, TO-PRO-1 dye displacement fluorescence. inhibition, % at 3 µM. 4,300 compounds, 70% hits. AID 652065, 2013;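 active = inhibition above a per-plate cutoff, the mean inhibition of sample wells plus 3 SD, cut at about 35% in these data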;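 also: loss of TO-PRO-1 fluorescence as compound displaces dye from 1x1 AA loop RNA; 0% = DMSO only wells and 100% = 100 µM mitoxantrone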
# dCAG dye counter: displacement of TO-PRO-1 from CAG DNA duplex, counter-screen for rCAG RNA repeat binder project, biochemical, fluorescence, TO-PRO-1 dye, d(CAG) DNA oligo | shares compounds with rCAG binder | d(CAG) DNA oligo TO-PRO-1 dye displacement | inhibition, % at 3 µM | 4,300 compounds, 94% hits | AID 652068, 2013;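 active = inhibition above its plate's cutoff, the mean test-well inhibition plus 3 SD, cut at about 4.8% in these data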;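 also: 0% = DNA dye mix with DMSO and 100% = 100 µM mitoxantrone; hits displace the dye from DNA and so lower well fluorescence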
# dCAG dye DR: inhibitors of DNA CAG/GTC TO-PRO-1 complex, dose response, counter-screen for rCAG RNA repeat binder project, biochemical, fluorescence, TO-PRO-1 dye; 250 compounds, 20% hits; DNA CAG/GTC duplex TO-PRO-1 dye displacement fluorescence; IC50, µM; AID 686960, 2013; shares compounds with rCAG binder; in the data active = IC50 below about 10 µM
# * marks the source's active call; other numbers are inactive results; i = inactive; x = no result shown. Most compounds without a hit are left out; they make up all but 3.5% or so of the library.
SMILES,PG9 Ab binder,rCAG binder,UHRF1 binding,LEDGF integ inh,MBD2 inh,DNMT1 inh,rCAG bind conf,dCAG dye counter,others
Cc1ccc(CN2CC(N3CCC(c4ccccc4)CC3)CS2(=O)=O)cc1 (stereo unspecified),-1.6,-0.1,0.8,2.2,-3.9,3.4,x,x,
C=CCNc1ncnc2c1ncn2[C@H]1CN(Cc2cc(OC)c(OC)c(OC)c2)C[C@@H](CO)O1,1.7,0.5,-0.6,5.4,-1.6,3.4,x,x,
COc1ccc(/C(O)=C2/C(=O)C(=O)N(c3ccccn3)C2c2ccc(F)cc2)cc1 (stereo unspecified),5.2,3.8,14.0,2.2,3.2,4.1,x,x,
CCCC(C(=O)O)n1c(O)c(C=C2N=c3ccccc3=N2)sc1=S (stereo unspecified),-2.3,57.8*,-4.5,-3.1,-0.8,-0.8,54.3*,17.3*,
Cc1c(CCC(=O)NCCC(=O)O)c(=O)oc2c(C)c3oc4c(c3cc12)CCCC4,2.6,41.9*,1.5,-0.8,1.5,-0.1,38.2*,10.3*,
COc1cc(/C=C2\SC(=S)N(NS(=O)(=O)c3ccc(C)cc3)C2=O)ccc1O,-10.1,45.5*,-7.9,-3.2,-7.2,-3.6,30.3,9.9*,
O=C(O)CC1S/C(=N/N=C/c2ccc(-c3ccc(Cl)c([N+](=O)[O-])c3)o2)NC1=O (stereo unspecified),-2.5,35.1*,1.5,1.3,0.9,24.8,18.6,8.0*,
NCc1csc(NC(=O)Nc2cccc(C(F)(F)F)c2)n1,-0.1,53.4*,0.0,-0.3,3.5,-9.6,50.5*,10.8*,dCAG dye DR=>29.9
COc1ccc(CN(CC2CCC(C(=O)O)CC2)C(=S)Nc2ccc(C)c(Cl)c2)cc1 (stereo unspecified),-0.5,34.7*,3.7,-5.6,-4.7,2.0,32.5,5.8*,
O=C(O)CC1S/C(=N/N=C/c2ccc(-c3ccc(Cl)cc3[N+](=O)[O-])o2)NC1=O (stereo unspecified),-3.3,43.0*,-4.9,1.1,-3.0,-19.5,22.4,6.6*,
O=C1NC(=O)/C(=C\c2ccccc2OCc2ccccc2)S1,-0.4,68.7*,-1.0,2.2,-3.4,4.6,57.6*,19.7*,
CCOc1ccc(C(=O)N[C@H](C(=O)Nc2ccc(S(=O)(=O)Nc3nccs3)cc2)C(C)C)cc1,-1.9,47.3*,-0.5,3.2,-6.0,0.1,45.9*,15.1*,
Cc1noc(NS(=O)(=O)c2ccc(NC(=O)CSc3nc4c(cc3C#N)CCCCC4)cc2)c1C,-0.1,41.7*,2.7,0.0,3.4,-0.2,33.8,8.2*,
CCOc1ccc(Nc2cc(C)nc3c(C)cccc23)cc1,1.3,5.5,-1.7,5.5,-1.5,5.3,x,x,
COc1ccc(NC(=O)Nc2c[nH]c(=O)[nH]c2=O)cc1,-1.7,0.3,-3.5,2.9,1.6,1.8,x,x,
COc1ccc(-c2cc(-c3ccccc3)nc3ncnn23)cc1,-0.6,4.7,0.1,0.9,2.5,4.0,x,x,
CCN(CC)C(=O)c1oc(=O)c2ccccc2c1-c1ccc(C)cc1,x,2.4,-1.9,5.6,-3.2,x,x,x,
O=C(/C=C/c1ccc([N+](=O)[O-])cc1)Nc1cccc(C(=O)Nc2ccccc2C(=O)O)c1,0.5,44.0*,-0.2,4.3,-0.8,-0.4,82.7*,50.5*,
Nc1c(C=C2C=CC(=O)C=C2)c(=O)nc2snc(SCc3ccccc3)n12,0.5,51.7*,-2.1,2.7,-3.6,-9.7,49.7*,16.4*,
CC(C)(C)S(=O)(=O)N1C[C@@H]2C(=CC[C@H]3C(=O)N(c4ccccc4)C(=O)[C@@H]23)[C@@H]1CCO,-2.8,6.0,5.4,4.3,3.0,2.0,x,x,

# Bioassay records from PubChem BioAssay.
